{"source": "PubChem BioAssay (NCI)", "note": "The panel holds about 83,000 compounds, 20% with a hit somewhere; the sample as a whole holds those more often.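 Results are percent growth after 48 hours of single-concentration exposure. 100 means growth as in untreated cells, lower positive values show inhibition; negative values down to -100 show cell death.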 A number with no mark means an inactive call. Calls of active or inactive are those of the source. Rule for the calls: active = growth percent below 10; inactive = the rest."}
{"system": "HL-60(TB) leukemia", "experiment": "NCI-60 one-dose screen, 48 h (100 = growth as untreated, 0 = no growth, -100 = all killed)", "conditions": "10 µM unless noted"}
{"smiles": "CC1(C)CC[C@]23CC[C@]4(C)[C@H](CC[C@@H]5[C@@]6(C)CC[C@H](N)C(C)(C)[C@@H]6CC[C@]54C)[C@H]2[C@H]1OC3", "growth": "-38.4% (active)"}
{"smiles": "CCOc1ccc2nc(NC(=O)c3ccc(C(F)(F)F)cc3)sc2c1", "growth": "93.9%"}
{"smiles": "N#Cc1c(-c2ccc(Cl)cc2)nc(SCc2ccccc2)nc1N1CCNCC1", "growth": "1.3% (active)"}
{"smiles": "COc1ccc(-n2c(SCc3n[nH]c(=S)o3)nc3ccc(Cl)cc3c2=O)cc1", "growth": "109%"}
{"smiles": "O=C(CSc1nnc(-c2cccs2)n1-c1ccccc1)Nc1ccc(F)cc1", "growth": "69.5%"}
